A selection: hits, their analogues and other compounds. The true share with any hit is near 12%.
Sfp inh: Sfp phosphopantetheinyl transferase inhibition. Biochemical Sfp PPTase activity, qHTS. 3.5% of 310,000 active. Potency, µM, inactives show largest response in the series, negative = inhibition, hits mostly inhibitors. AID 1490;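 also: the enzyme is Sfp with the accession as filed and its product quenches rhodamine fluorescence; 0% = enzyme reaction without inhibitor and -100% = no enzyme wells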
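Buffer: 50 mM Hepes-Na pH 7.6, 10 mM MgCl2, 0.01% Nonidet P-40, 0.01% BSA. Enzyme 15 nM, pre-exposed to compound 15 min; substrates then added and fluorescence change tracked over 30 min.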
L3MBTL1 inh: inhibitors of human L3MBTL1; Q9Y468; AlphaScreen L3MBTL1–H3K9me1 peptide binding; Potency, µM (titrated, usually from 57.1 µM), for the others: at the top dose activity, negative = inhibition, actives largely listed as inhibitors; 0.66% of 230,000 active; also: % is scaled to controls: 0 for no effect and ±100 for the full control effect; nearly all actives have a fitted effect of over 60% in size
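First, the protein-peptide complex forms for 30 min at room temperature (L3MBTL1 50 nM, biotinylated H3K9me1 peptide 75 nM). Next, compounds are pin-transferred and incubated 30 min. Finally, AlphaScreen beads are added and read after 30 min.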
JMJD2A Tudor inh: inhibitors of human JMJD2A Tudor domain; O75164; AlphaScreen JMJD2A-Tudor / H3K4me3 peptide binding; Potency, µM (series often up to 114 µM), without a hit: top-dose activity change, negative = inhibition, hits mostly inhibitors; 4.4% of 390,000 active; also: % is scaled to controls: 0 for no effect and ±100 for the full control effect; nearly all actives have a fitted effect of over 50% in size
BAZ2B block: BAZ2B (human) inhibition; AlphaScreen BAZ2B-H3K14Ac peptide displacement; 4.4% of 360,000 active; Potency, µM (series often up to 114 µM), for inactives: at the highest dose activity change, negative = inhibition, usual class: inhibitors; Q9UIF8; also: % is scaled to controls: 0 for no effect and ±100 for the full control effect; nearly all actives have a fitted effect of over 60% in size
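BAZ2B (50 nM) with biotin-H3(5-23)K14Ac peptide (50 nM) in PBS pH 7.4, 0.01% Tween-20, preformed 30 min, then compound 30 min at room temperature; top concentration 110uM. AlphaScreen streptavidin donor/nickel chelate acceptor beads (10 ug/mL final), 20 min dark, signal read.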
HP1b chromo inh: HP1-beta chromodomain-methylated histone interaction inhibition; Potency, µM (titrated, usually from 114 µM), without a hit: at the top dose activity change, negative = inhibition, hits mostly inhibitors; 0.56% of 390,000 active; AlphaScreen HP1-beta / biotin-H3K9me3 peptide binding; AID 540317; also: nearly all actives have a fitted effect of over 70% in size
Target sequence (P83916 whole entry, looked up): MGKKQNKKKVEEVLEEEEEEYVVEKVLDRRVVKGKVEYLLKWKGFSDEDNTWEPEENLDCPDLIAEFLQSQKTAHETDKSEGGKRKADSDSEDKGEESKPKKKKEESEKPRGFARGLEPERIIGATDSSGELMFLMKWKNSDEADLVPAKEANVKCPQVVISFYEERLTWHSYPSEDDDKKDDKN
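AlphaScreen: HP1-beta (50 nM) preformed 30 min with biotin-H3(1-18)K9me3 peptide (50 nM) in PBS pH 7.4, 0.01% Tween-20. Compound added for 30 min at RT, then streptavidin donor/nickel chelate acceptor beads (10 ug/mL) for 30 min.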
G9a inh: blocks human histone lysine methyltransferase G9a | Q96KQ7 | G9a H3K9 monomethylation, AlphaScreen, 2 h | 8.8% of 350,000 active | Potency, µM (top dose mostly 102 µM), inactives show at the top dose activity, negative = inhibition, most hits filed as inhibitors; also: % is scaled to controls: 0 for no effect and ±100 for the full control effect; nearly all actives have a fitted effect of over 75% in size
Target sequence (Q96KQ7 913-1193 limits assumed): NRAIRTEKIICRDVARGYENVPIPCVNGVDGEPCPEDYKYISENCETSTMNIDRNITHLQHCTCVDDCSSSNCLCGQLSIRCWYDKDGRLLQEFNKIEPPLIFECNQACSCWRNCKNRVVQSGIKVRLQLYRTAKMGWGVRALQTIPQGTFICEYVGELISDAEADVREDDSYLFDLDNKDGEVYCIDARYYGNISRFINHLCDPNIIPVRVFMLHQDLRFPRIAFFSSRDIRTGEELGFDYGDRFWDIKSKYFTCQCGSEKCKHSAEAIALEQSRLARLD
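Chemiluminescent proximity detection of H3K9 monomethylation, read after 10 min bead incubation in the dark. Reaction: 20 nM G9a, 500 nM biotin-H3K9 peptide, 20 uM SAM cofactor, 2 h, room temperature, following 15 min enzyme-compound preincubation.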
* = called active by the depositor; i = inactive; u = inconclusive; x = no result given; ! = not confirmed by another sample; [ ] = another dose, or the depositor's remark. Calls follow the shape of the dose curve; as a rule, active = well fitted curve in the direction sought with a large enough effect; inconclusive = small, poorly fitted or top-dose-only effect, or another doubt; inactive = no such curve, though single readings can be large; an effect the other way counts as inactive or inconclusive. Potency is read from the fitted curve at half-maximal effect.

SMILES | Sfp inh | L3MBTL1 inh | JMJD2A Tudor inh | BAZ2B block | HP1b chromo inh | G9a inh
Cc1ccc(C2C(C(=O)c3cc4ccccc4o3)=C(O)C(=O)N2c2cc(C)on2)cc1 (stereo unspecified) | 15% | x | u | u | -25%[57 µM] | 0%[0.0925 µM]
O=C(CC1C(=O)NCCN1Cc1ccccc1C(F)(F)F)NC1CCCCC1 (stereo unspecified) | -7% | x | -6% | -9%[57.1 µM] | 31% | 40µM*
CCc1ccccc1NC(=O)c1sc(-n2nc(C)c(Cc3ccc4c(c3)OCO4)c2C)nc1C | x | x | 0% | 1% | 43% | 8%[59 µM]
Cc1ccc(C)c(CN2C(=O)CSc3ccc(C(=O)NCc4ccc(F)cc4)cc32)c1 | x | x | 4% | 1% | 25% | 9%[59 µM]
CC(=O)Nc1ccc(NC(=O)c2ccco2)cc1 | 17% | x | -7% | 10% | 23% | 18%[2.33 µM]
C/C(=N\Nc1nc2ccccc2s1)c1cccs1 | -56% | -22% | u | u | -16% | -45%[59 µM]
C#CCOCCOCCOCCNc1nc(N2CCN(C(=O)CCCCCCCCCCNC(=O)[C@@H](CCSC)n3cc(CCO)nn3)CC2)nc(N2CCN(C(=O)CCCCCCCCCCNC(=O)[C@@H]([C@H](C)O)n3cc(C)nn3)CC2)n1 | x | -3% | -15% | u | 46% | -4%[2.33 µM]
COc1ccc(CNS(=O)(=O)CCNC(=O)c2cccc(OC)c2)cc1 | x | 7% | -14% | 5% | 21% | 50µM*
Cc1ccc(CSc2ncc(Cl)c(C(=O)NCCc3ccc(S(N)(=O)=O)cc3)n2)cc1 | x | x | -20% | -18% | 8% | -30%[59 µM]
Cc1c(Nc2c3c(c(C#N)c4nc5ccccc5n24)CCC3)c(=O)n(-c2ccccc2)n1C | 4% | -2% | x | -30% | x | 50µM*
CC[C@H](C)[C@H](NC(=O)[C@H](Cc1ccc(O)cc1)NC(=O)[C@H](Cc1cnc[nH]1)NC(=O)[C@H](CCCNC(=N)N)NC(=O)[C@H](CC(C)C)NC(=O)[C@H](C)NC(=O)[C@H](CO)NC(=O)[C@H](Cc1ccc(O)cc1)NC(=O)[C@H](Cc1ccc(O)cc1)NC(=O)[C@H](CCCNC(=N)N)NC(=O)[C@H](C)NC(=O)[C@H](CC(C)C)NC(=O)[C@H](CC(=O)O)NC(=O)[C@H](CCC(=O)O)NC(=O)[C@H](C)NC(=O)[C@@H]1CCCN1C(=O)[C@H](C)NC(=O)[C@H](CC(=O)O)NC(=O)[C@H](CCC(=O)O)NC(=O)CNC(=O)[C@@H]1CCCN1C(=O)[C@H](CC(N)=O)NC(=O)[C@H](CC(=O)O)NC(=O)[C@@H]1CCCN1C(=O)[C@H](CCCCN)NC(=O)[C@H](CO)NC(=O)[C@@H]1CCCN1C(=O)[C@@H](N)Cc1ccc(O)cc1)C(=O)N[C@@H](CC(N)=O)C(=O)N[C@@H](CC(C)C)C(=O)N[C@H](C(=O)N[C@H](C(=O)N[C@@H](CCCNC(=N)N)C(=O)N[C@@H](CCC(N)=O)C(=O)N[C@@H](CCCNC(=N)N)C(=O)N[C@@H](Cc1ccc(O)cc1)C(N)=O)[C@@H](C)O)[C@@H](C)CC | -17% | x | x | x | x | x
CCOc1ccc(S(=O)(=O)NCc2ccncc2)cc1NC(=O)c1ccccc1 | x | 6% | -14% | 3% | 15% | 56µM*
NC(=O)NC(=O)C(Nc1ccc(N2CCCCC2)cc1)c1ccccc1 (stereo unspecified) | -17% | x | u | u | u | 16µM*
COc1ccccc1-c1nnc(SC/C(O)=C(\C#N)c2nc3ccccc3[nH]2)n1C1CCCCC1 | -28% | -9% | 89µM* | -8% | u | 32µM*
COc1ccc(-c2cn3c(n2)sc2cc(C(=O)NC4CCCc5ccccc54)ccc23)cc1 (stereo unspecified) | x | x | -8% | 4% | 7% | 2%[59 µM]
CC1CCN(C(=O)c2ccc(SCc3ccccc3F)c([N+](=O)[O-])c2)CC1 | -19% | 4% | u | -38% | u | 28µM*
O=C(CSc1n[nH]c(-c2cccnc2)n1)Nc1cccc(Cl)c1 | 9% | x | -9% | 2% | 82% | 50µM*
Cc1ccc(-n2c(=O)c3c4c(sc3n(CC(=O)Nc3ccccc3C)c2=O)CCCCC4)cc1C | x | x | -14% | 2% | 38% | -38%[59 µM]
O=C(NCCCn1ccnc1)C(=O)Nc1ccccc1 | 10% | 6% | 79µM* | -27% | u | -8%
COc1cc(C(=S)N2CCN(c3ccccc3Cl)CC2)cc(O)c1O | 35µM* | u | 32µM* | 50µM* | 11µM* | 1.8µM*
Cc1ccccc1NC(=O)Cn1c(O)c(N=NC(=O)c2ccccc2O)c2ccccc21 | -29% | -8% | -32% | 63µM* | 16% | u
Cn1cc(S(=O)(=O)N2CCCCCC2)cc1C(=O)Nc1ccccc1F | x | x | -13% | -11% | 23%[57 µM] | 2%[59 µM]
CCOc1ccc(NC(=O)Nc2ccc(Cc3ccncc3)cc2)cc1 | 10% | x | -9% | 5% | 32% | 9%
Oc1ccc(-c2n[nH]c(=S)n2Cc2ccco2)cc1 | -2% | x | 3.5µM* | -29% | -9% | 2.8µM*
OC(C#CCN1CCCC1)c1ccccc1 (stereo unspecified) | 7% | -8% | -11% | -33% | 19% | 45µM*
SMILES | Sfp inh | L3MBTL1 inh | JMJD2A Tudor inh | BAZ2B block | HP1b chromo inh | G9a inh
N#C/C(=C/c1ccc(N2CCOCC2)o1)C(=O)NC1CCCCC1 | 25µM* | 6% | -12% | u | 26% | x
Cc1cccc(C)c1OCC(O)CN1CCN(c2ccccn2)CC1 (stereo unspecified) | 17% | 1% | -14% | x | 22% | u
CCc1cc[n+](/C(C(=S)Nc2cccc(C)c2)=C(/[O-])c2ccc(C)c([N+](=O)[O-])c2)cc1 | -10% | -8% | -31% | u | u | 40µM*
Nc1ccc2nc(-c3ccccc3)[nH]c2c1 | -19% | 0% | -34% | u | -3% | -10%[59 µM]
CC(=O)N(C)c1ccc(NS(=O)(=O)Cc2ccccc2)cc1 | -12% | 6% | -1% | 6% | 11% | 56µM*
CC(=NNc1ccc2ccccc2n1)c1ccccc1O | x | x | -22% | x | 26% | x
CC(C)CCn1nnc2sc(-c3ccccc3)cc2c1=O | x | x | -8% | 2% | 39% | 1%[59 µM]
COc1cc2c(cc1Cl)/C(=C\CCN(C)C)c1ccccc1S2 | -18% | -12% | u | u | u | u
CCOc1cc(CNCCc2ccc(S(N)(=O)=O)cc2)ccc1OCc1ccccc1 | 11µM* | -5% | -6% | u | 24% | 10%
CCCc1ccc(OCC(=O)Nc2scc(-c3cccs3)c2C(=O)OC)cc1 | x | x | -3% | 7% | 1% | u
CCc1nnc(NC(=O)c2cc(=O)c3cc(C)ccc3o2)s1 | x | x | -13% | -9% | 31% | 6%[59 µM]
O=C(CCCCCC(=O)N(CCO)CCO)N(CCO)CCO | 17% | -4% | -12%[11.4 µM] | -2% | 32% | 40µM*
Oc1ccc(C=Nc2cccc3ncccc23)c(O)c1 | -5% | -8% | u | 11% | 16% | -16%[59 µM]
CCN(CC)C(=S)SC1=CCS(=O)(=O)C1 | 79µM* | x | 3%[11.4 µM] | x | 45% | 20µM*
COCCNC(=O)CCn1c(=O)c2cc(OC)c(OC)cc2n(CC(=O)Nc2ccccc2OC)c1=O | x | x | 0% | 8% | 27% | 0%[59 µM]
Cc1ccccc1OCCn1c(=N)n(C(C)C)c2ccccc21 | x | x | -20% | 0% | 5% | -37%[59 µM]
CCCCCC(=O)Cc1cc(O)cc2c1C(=O)Oc1cc(O)c(C(=O)O)c(CCCCC)c1O2 | 9% | x | 79µM* | u | -9% | -23%[59 µM]
CC(C)C[C@H](NC(=O)c1[nH]cnc1C(=O)N[C@@H](C)C(=O)OCc1ccccc1)C(=O)OCc1ccccc1 | x | -3% | -31% | x | 37% | x
CCc1nnc(NC(=O)CSc2nnc(C)n2-c2ccc(C)cc2)s1 | 11% | x | -14% | -23% | 21% | 20%[12.7 µM]
Oc1ccc(NC(=S)N=Nc2c(O)[nH]c3ccc(Br)cc23)cc1 | -14% | x | 32µM* | 20µM* | u | u
CCCc1cc(Nc2cccc(OC)c2)n2ncnc2n1 | 3% | 6% | -25% | -4% | 0% | -32%[59 µM]
Oc1ccccc1C(Nc1nccs1)c1ccc2cccnc2c1O (stereo unspecified) | 23% | u | 35µM* | 28µM* | 0% | x
O=C(Cc1cn2ccsc2n1)NCc1ccccc1 | -15% | u | -34% | 79µM* | 32% | -35%[59 µM]
O=C(c1cccc(Br)c1)N1CCCc2ccccc21 | -1% | 6% | -1% | -5% | 80% | x
CN(Cc1cnc2nc(N)nc(N)c2n1)c1ccc(C(=O)N[C@@H](CCC(=O)O)C(=O)O)cc1 | u | x | -6% | x | 30% | 7.5µM*!

Assay outcomes (PubChem BioAssay)
